Source: PubChem BioAssay (NCI)
About 83,000 compounds went through this panel and 20% of them were active in at least one assay; those are over-represented in the sample as a whole.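 Negative percent growth values reflect cell death: -40 means 40% of the cells present at the start died, and -100 means all died.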 A number with no mark means an inactive call. Calls of active or inactive are those of the source. The calls were made as follows: active = growth percent below 10; inactive = the rest.

What was measured:
Assay in all cases: NCI-60 one-dose screen, 48 h (100 = growth as untreated, 0 = no growth, -100 = all killed)
Conditions in all cases: 10 µM unless noted
HCT-15 colon = tested on: HCT-15 colon
HT29 colon = tested on: HT29 colon
SNB-75 CNS = tested on: SNB-75 CNS
SNB-19 CNS = tested on: SNB-19 CNS
U251 CNS = tested on: U251 CNS
PC-3 prostate = tested on: PC-3 prostate
SK-MEL-5 melanoma = tested on: SK-MEL-5 melanoma
UACC-62 melanoma = tested on: UACC-62 melanoma
LOX IMVI melanoma = tested on: LOX IMVI melanoma
SK-MEL-28 melanoma = tested on: SK-MEL-28 melanoma
SK-MEL-2 melanoma = tested on: SK-MEL-2 melanoma
EKVX NSCLC = tested on: EKVX NSCLC
SN12C renal = tested on: SN12C renal
UO-31 renal = tested on: UO-31 renal
TK-10 renal = tested on: TK-10 renal
CCRF-CEM leukemia = tested on: CCRF-CEM leukemia
MOLT-4 leukemia = tested on: MOLT-4 leukemia
CAKI-1 renal = tested on: CAKI-1 renal
ACHN renal = tested on: ACHN renal
A498 renal = tested on: A498 renal

Row | SMILES | growth (HCT-15 colon) | growth (HT29 colon) | growth (SNB-75 CNS) | growth (SNB-19 CNS) | growth (U251 CNS) | growth (PC-3 prostate) | growth (SK-MEL-5 melanoma) | growth (UACC-62 melanoma) | growth (LOX IMVI melanoma) | growth (SK-MEL-28 melanoma) | growth (SK-MEL-2 melanoma) | growth (EKVX NSCLC) | growth (SN12C renal) | growth (UO-31 renal) | growth (TK-10 renal) | growth (CCRF-CEM leukemia) | growth (MOLT-4 leukemia) | growth (CAKI-1 renal) | growth (ACHN renal) | growth (A498 renal)
1 | O=S(=O)(NCCCNc1nccc(-c2c(-c3cccc(F)c3)nc3sccn23)n1)c1cccc(F)c1 | 22.6% | 30.6% | 88.6% | 76.8% | 70% | 27.1% | 13.5% | 6.36% (active) | 39% | 68.3% | 47.6% | 52.4% | 56.3% | 28.2% | 72.3% | 24.7% | 9.94% (active) |  |  | 
2 | C=C1C(=O)O[C@H]2[C@H]1CC/C(C(=O)NCCCCCNC(=O)/C1=C/CC[C@@]3(C)O[C@H]3[C@H]3OC(=O)C(=C)[C@@H]3CC1)=C\CC[C@@]1(C)O[C@@H]21 | 95.5% | 102% | 103% | 102% | 99.3% | 91.6% | 100% | 97.9% | 99.9% | 101% | 107% | 105% | 109% | 92.6% | 96.5% | 105% | 96.2% | 106% |  | 
3 | COc1cc2c(c(O)c1Br)C(=O)c1c(O)cc(C[C@H](C)O)cc1[C@H]2[C@H]1c2cc(C[C@H](C)O)cc(O)c2C(=O)c2c1cc(OC)c(Br)c2O | 8.27% (active) | 11% | -6.83% (active) | 18.1% | 10.3% | 16.2% | -74.1% (active) | 4.54% (active) | 4.77% (active) | 31.8% | -38.2% (active) | 9.77% (active) | 9.01% (active) | -29% (active) | 37% | 10.1% | -0.594% (active) | 4.31% (active) |  | 
4 | C=C(C)[C@@H]1CC[C@]2(C(=O)N3CCN(C)CC3)CC[C@]3(C)[C@H](CC[C@@H]4[C@@]5(C)C/C(=C/c6ccncc6)C(=O)C(C)(C)[C@@H]5CC[C@]43C)[C@@H]12 | 35.8% | 15.8% | 87.9% | 64.2% | 47% | 23.7% | 59.8% | 71% | 55.9% | 76.9% | 64.6% | 77.3% | 47.1% | 48% | 89.4% | 24.7% | 3.16% (active) | 71.1% |  | 
5 | COc1cccc(-c2nc3occn3c2-c2ccnc(NCCCNS(=O)(=O)c3ccc(C(F)(F)F)cc3)n2)c1 | 85.3% | 73.5% | 103% | 105% | 84.1% | 75.9% | 68.6% | 67.3% | 87.5% | 97.5% | 92.3% | 92.8% | 85.4% | 71.5% |  | 93.9% | 69% | 75.3% | 89.3% | 
6 | COc1ccc(/C=C2\COc3ccc(-c4ccccc4)cc3C2=O)c(OC)c1 | 84.3% | 76.7% | 65.5% | 103% | 84.6% | 78.2% | 81.2% | 74.1% | 79% | 108% | 101% | 161% | 83.8% | 86.2% |  | 71.2% | 57.9% | 116% | 93% | 128%
7 | NC(=O)CSSCC(N)=O | 102% | 105% | 95.2% | 101% | 93.4% | 92.1% | 98.4% | 95.8% | 100% | 109% | 107% | 86.7% | 108% | 93% |  | 88.3% | 76.8% | 99% | 100% | 127%
8 | O=C(O)c1ccc2c(c1)C(=O)N(Cc1ccccc1)C2=O | 99.9% | 99.9% | 94.2% | 95.1% | 92.7% | 96.2% | 99.7% | 97.9% | 95.7% | 110% | 106% | 99.8% | 98.2% | 83% |  | 92.6% | 98.5% | 99.3% | 99.9% | 85.4%
9 | CNCCOc1nc2c3cnccc3cc(-c3cc(OC)c(OC)c(OC)c3)c2c2ccncc12 | -6.39% (active) | -39.9% (active) | -64.6% (active) | -8.3% (active) | -17.1% (active) | -13.4% (active) | -97.7% (active) | -62.1% (active) | -46.8% (active) | -71.6% (active) | -77.5% (active) | -45.9% (active) | -36.9% (active) | -42.7% (active) | -34.2% (active) | -13.1% (active) | -15.1% (active) |  |  | -87.2% (active)
10 | Cc1cc2nc3c4cc(C=O)ccc4n(CCN(C)C)c3nc2cc1C | 2.81% (active) | 6.7% (active) | 28.2% | 28.1% | 16.8% | 15.5% | 6.63% (active) | 21.5% | -40.5% (active) | 37.1% | 11.7% | 25.4% | 20.5% | -28.6% (active) | 23.2% | 21.7% | 9.19% (active) | 3.46% (active) |  | 
11 | CCNC(=O)Oc1ccc(/C(=C(\C)c2ccccc2)c2ccc(OCCN3CCCCC3)cc2)cc1 | 17% | -13.8% (active) | 84.7% | 79.4% | 48.6% | 49.7% | 62.5% | 52.4% | 57.3% | 47.2% | 82.8% | 82% | 65.2% | 41.2% | 83.3% | 72.7% | 51% | 38.5% |  | 
12 | c1ccc(-c2c(-c3ccccc3)[n+](Cc3ccc4ccccc4c3)c(-c3cccc4ccccc34)n2Cc2ccc3ccccc3c2)cc1 | -52.9% (active) | -49.7% (active) | -57.9% (active) | -68.9% (active) | -94.9% (active) | -60.8% (active) | -98.4% (active) | -64.8% (active) | -98.9% (active) | -71.8% (active) | -77.9% (active) | -10.9% (active) | -81.6% (active) | -93.5% (active) |  | 1.74% (active) | -25.8% (active) | -97.2% (active) | -100% (active) | 
13 | Cc1ccc(CNc2c3ccccc3nc3cc(NC(=O)CCN4CCCC4)ccc23)cc1 | 7.15% (active) | 0.938% (active) | 4.1% (active) | 17.8% | -55.3% (active) | -0.231% (active) | 42.3% | 36.1% | -86.4% (active) | 53.6% | 40.2% | 39.3% | 2.87% (active) | 3.83% (active) | -20% (active) | -31.5% (active) | -33.5% (active) | 7.04% (active) |  | 
14 | N#Cc1c(-c2ccccc2)nc2c(c(-c3ccccc3)nn2-c2ccccc2)c1-c1ccc(O)cc1 | 34.8% | 84.7% | 33.2% | 39.3% | 24.3% | 4.85% (active) | 59% | 61.5% | -48.3% (active) | 49.1% | 72.7% | 45.2% | 61.9% | 27.9% |  | 22.1% |  | 53.4% | 42.3% | -1.01% (active)
15 | O=S(=O)(NCCNc1nccc(-c2c(-c3cccc(F)c3)nc3sccn23)n1)c1ccc(Cl)cc1 | 31.8% | 36% | 78.9% | 66.5% | 55.2% | 56.9% | 36.5% | 44.3% | 43.7% | 74.7% | 79.8% | 66.3% | 48.7% | 23.8% | 88.5% | 50.4% | 46.8% | 41.1% |  | 
16 | N#Cc1c(NC(=O)NCc2ccccc2)sc2c1CCCC2 | 20.3% | 12.8% | 27% | 34.1% | 26.1% | 26.9% | 13.3% | 39.3% | 24% | 64.9% | 45.6% | 57.8% | 35.3% | 47.2% |  | 16.6% | 17.7% | 38.1% | 46.2% | 
